Measurements taken from PubChem BioAssay AID488969 (Vanderbilt High Throughput Screening Facility, 2010).
In all, about 110,000 compounds were measured (“z-score”: median about -0.1, highest 2% from about 2 on). Shown is part of a subset that was picked to be rich in the highest values. Activity calls are given as the source filed them.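 How the source made its calls: active means z-score in the third read window above 3 or below -3; inactive means the rest.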

target: Metabotropic glutamate receptor 8 (Rattus norvegicus) (UniProt P70579); assay: rat mGluR8 modulators via GIRK flux, primary screen, cell-based, thallium flux, HTS (AID 488969); settings: HEK293 rat mGluR8, GIRK (G protein-gated inwardly rectifying potassium channel) thallium flux, FluoZin2; at 10 µM; stronger effect = higher value; submaximal glutamate (EC20) added with thallium
Sequence (P70579 whole entry, looked up): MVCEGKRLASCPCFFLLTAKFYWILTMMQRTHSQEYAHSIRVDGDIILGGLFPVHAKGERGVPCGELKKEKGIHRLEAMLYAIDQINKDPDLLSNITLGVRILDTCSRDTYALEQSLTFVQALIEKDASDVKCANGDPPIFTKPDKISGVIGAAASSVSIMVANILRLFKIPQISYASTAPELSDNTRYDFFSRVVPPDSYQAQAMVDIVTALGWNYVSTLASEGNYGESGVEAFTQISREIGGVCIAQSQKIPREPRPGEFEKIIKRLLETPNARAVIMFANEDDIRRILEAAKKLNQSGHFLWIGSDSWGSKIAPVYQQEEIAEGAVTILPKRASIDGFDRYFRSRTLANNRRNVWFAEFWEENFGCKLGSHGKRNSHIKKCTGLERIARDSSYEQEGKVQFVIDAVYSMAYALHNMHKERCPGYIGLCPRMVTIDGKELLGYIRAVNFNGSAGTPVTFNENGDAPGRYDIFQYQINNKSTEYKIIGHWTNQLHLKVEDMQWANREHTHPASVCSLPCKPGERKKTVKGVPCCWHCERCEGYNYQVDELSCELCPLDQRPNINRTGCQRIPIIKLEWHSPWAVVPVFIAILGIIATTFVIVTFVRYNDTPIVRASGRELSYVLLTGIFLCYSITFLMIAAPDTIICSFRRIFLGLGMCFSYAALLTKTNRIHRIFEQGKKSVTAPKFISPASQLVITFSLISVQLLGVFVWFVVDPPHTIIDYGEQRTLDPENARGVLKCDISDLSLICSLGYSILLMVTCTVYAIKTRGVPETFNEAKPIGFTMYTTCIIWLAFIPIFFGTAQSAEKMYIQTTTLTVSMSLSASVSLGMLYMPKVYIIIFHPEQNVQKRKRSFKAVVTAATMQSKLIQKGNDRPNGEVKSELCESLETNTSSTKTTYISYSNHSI

Going from `CCOC(=O)CSc1c(-c2ccccc2)c2cc(Cl)ccc2[nH]c1=O` to `O=c1[nH]c(-c2cccnc2)nc2ccccc12`, the z-score rises from -0.516 to -0.073.

First: O=C(c1cccn(Cc2cccc(Cl)c2)c1=O)N1CCOCC1
Second: CCN1CCN(C(=O)CN2C(=O)c3cccc4cccc2c34)CC1
The z-score of the first is higher: 0.0735 for the first, -0.191 for the second.

Compared with `CC(C)COP(=O)(c1ccc(N(C)C)cc1)C(O)c1ccncc1` (stereo unspecified), `CC(C)COP(=O)(c1ccc(N(C)C)cc1)C(O)c1ccccn1` (stereo unspecified) is higher in z-score: -0.817 for the first, 0.147 for the second.

Compared with `CCOC(=O)c1ccc(NC(=O)C2=C(C)Nc3nc(CCCO)nn3C2c2cccc(C)c2)cc1` (stereo unspecified), `Cc1ccc(C(=O)NC(=S)Nc2ccc(Oc3ccc(Cl)cc3)cc2)cc1` is higher in z-score: 0.0656 for the first, 0.157 for the second.

Compared with `CC(=O)N1c2c(cc(Br)cc2S(=O)(=O)NCC2COc3ccccc3O2)CC1C` (stereo unspecified), `COc1cccc(CNS(=O)(=O)c2cc(Br)cc3c2N(C(C)=O)C(C)C3)c1` (stereo unspecified) is lower in z-score: 0.248 for the first, 0.241 for the second.

First: CCCCN(Cc1ccccc1)S(=O)(=O)c1cc(Br)cc2c1N(C(C)=O)C(C)C2 (stereo unspecified)
Second: Cn1c(=O)oc2cc(S(=O)(=O)NCc3ccccc3)ccc21
The z-score of the first is higher: 2.82 for the first, 0.611 for the second.

First: CCOc1ccc(/C=C2\SC(=O)N(CCNC(=O)C3COc4ccccc4O3)C2=O)cc1OC (stereo unspecified)
Second: COc1ccc(CCN2C(=O)CCC2(C)C(=O)NCc2cccnc2)cc1OC (stereo unspecified)
The z-score of the first is lower: -0.337 for the first, -0.282 for the second.

Compared with `COc1ccc(/C=N/c2oc(-c3ccccc3)cc2C#N)cc1`, `O=C(N/N=C/c1ccc(Cl)cc1)Nc1ccccc1` is higher in z-score: -0.0521 for the first, -0.0155 for the second.

Going from `O=[N+]([O-])c1ccc(O)c(/C=N/n2cnc3ccccc32)c1` to `Oc1ccc(Br)cc1/C=N/n1cnc2ccccc21`, the z-score rises from -0.812 to 2.45.

Going from `COc1cccc(/C=N/n2cnc3ccccc32)c1OC` to `O=C(N/N=C/c1ccc(Cl)cc1Cl)Nc1ccccc1`, the z-score falls from -0.147 to -0.276.

Compared with `COc1cc(C(=S)N2CCC(C(N)=O)CC2)ccc1O`, `CC(=O)c1cccc(NC(=S)NC2CC2)c1` is higher in z-score: -0.479 for the first, -0.023 for the second.

Going from `CCOc1ccccc1NC=C1C(=O)OC2(CCCCC2)OC1=O` to `O=C1OC2(CCCCC2)OC(=O)C1=CNc1ccc2c(c1)OCO2`, the z-score falls from 0.615 to 0.207.

Compared with `COc1ccccc1N1CCN(C(=O)c2ccc(CN3CCc4ccccc4C3)cc2)CC1`, `CC(=O)N1CCN(c2ccc(NCc3ccc(F)cc3)cc2)CC1` is higher in z-score: -0.0526 for the first, 0.0515 for the second.

Compared with `O=C(Nc1ccccc1)C1=C(O)CC(c2ccc(Cl)cc2)N2CCN=C12` (stereo unspecified), `CC1CN=C2C(C(=O)Nc3ccccc3)=C(O)CC(c3ccccc3)N21` (stereo unspecified) is higher in z-score: -0.724 for the first, 2.31 for the second.

First: CC1=NN(C(=S)Nc2ccccc2)C(c2ccccc2)C1 (stereo unspecified)
Second: CSc1ccccc1NC(=O)Nc1ccccc1
The z-score of the first is lower: 0.129 for the first, 0.531 for the second.

First: N#C/C(=C\c1c(N2CCC(C(N)=O)CC2)nc2ccccn2c1=O)C(=O)NCc1ccco1
Second: N#C/C(=C\c1c(N(Cc2ccccc2)Cc2ccccc2)nc2ccccn2c1=O)C(N)=O
The z-score of the first is higher: -0.0915 for the first, -1.96 for the second.

First: COC(=O)C1C2C=CC3(CN(Cc4ccco4)C(=O)C13)O2 (stereo unspecified)
Second: CCn1c(=N)n(CC(=O)c2ccco2)c2ccccc21
The z-score of the first is higher: 0.49 for the first, 0.33 for the second.

Compared with `CC(=O)N1CCN(c2ccc(NCc3ccc(C(C)C)cc3)cc2)CC1`, `CCc1ccc(CNc2ccc(N3CCN(C(C)=O)CC3)cc2)cc1` is lower in z-score: 2.03 for the first, 0.968 for the second.

Compared with `O=C(Nc1ccc2c(c1)OCO2)C1CCN(C(=O)CSc2ncnc3ccccc23)CC1`, `Cc1ccc(C(=O)O/N=C/c2ccc3c(c2)OCO3)cc1` is higher in z-score: -0.185 for the first, -0.102 for the second.

First: BrC(/C=N/Nc1nc(N2CCOCC2)nc(N2CCOCC2)n1)=C/c1ccccc1
Second: O=C(N/C(=N\O)c1ccccc1)Nc1ccc(Cl)cc1
The z-score of the first is lower: -0.171 for the first, 2.01 for the second.

Going from `Cc1ccccc1Cn1c(=N)n(CC(=O)c2ccco2)c2ccccc21` to `Cc1ccccc1Cn1c(=N)n(CC(=O)c2ccc([N+](=O)[O-])cc2)c2ccccc21`, the z-score falls from 2.17 to 0.33.

First: N=c1n(Cc2ccccc2)c2ccccc2n1CC(O)c1ccco1 (stereo unspecified)
Second: Cc1ccc(Cn2c(=N)n(CC(O)c3ccco3)c3ccccc32)cc1 (stereo unspecified)
The z-score of the first is lower: 0.39 for the first, 1.09 for the second.

Going from `CCCCn1c(=N)n(CC(=O)c2ccco2)c2ccccc21` to `CCCn1c(=N)n(CC(=O)c2ccco2)c2ccccc21`, the z-score rises from -0.268 to -0.051.

Compared with `CC1CCN(C(=S)NC2CCCCC2)CC1`, `Cc1nn(-c2ccc(F)cc2)c(Cl)c1/C=N/NC(=O)c1cccc(S(=O)(=O)N2CCCC2)c1` is higher in z-score: -0.176 for the first, -0.115 for the second.

Compared with `O=C(CSc1ccc(-c2ccccc2)nn1)c1ccccc1`, `Cc1c(C(=O)Nc2ccccc2[N+](=O)[O-])csc1-c1ccccc1` is lower in z-score: 0.0905 for the first, -0.152 for the second.

Going from `CCOCC(=O)Nc1nnc(Cc2ccc(OC)cc2)s1` to `Cc1ccccc1C(=O)NC(=S)Nc1ccc(Cc2ccncc2)cc1`, the z-score falls from -0.115 to -0.501.

Going from `Cc1ccc(C)c(NC(=S)NC(NC(=O)OCc2ccccc2)C(Cl)(Cl)Cl)c1` (stereo unspecified) to `O=C(NC(=S)NCc1ccccc1)c1ccccc1F`, the z-score rises from -0.108 to 1.93.

Compared with `CSc1nnc(-c2ccccc2Cl)o1`, `CSc1ccccc1NC(=O)Nc1ccc(F)c(Cl)c1` is lower in z-score: -0.168 for the first, -0.197 for the second.

Going from `Cc1ccccc1C(=O)NC(=S)Nc1ccc(S(=O)(=O)N(C)c2ccccc2)cc1` to `Cc1ccccc1C(=O)NC(=S)Nc1ccc(Oc2ccc(Cl)cc2)cc1`, the z-score rises from 1.07 to 2.74.

Compared with `O=C(NC(=S)NC(=O)c1ccccc1F)c1ccccc1F`, `O=C(NC(=S)Nc1ccc(Oc2ccccc2)cc1)c1ccc(Cl)cc1` is higher in z-score: 0.339 for the first, 1.23 for the second.

First: Cc1cc(/C=C2/C(=O)NN(c3ccccc3)C2=O)c(C)n1-c1cccc(O)c1
Second: O=C(NC(C(=O)N/N=C/c1c2ccccc2cc2ccccc12)c1n[nH]c(=O)c2ccccc12)c1ccccc1 (stereo unspecified)
The z-score of the first is lower: -0.338 for the first, -0.183 for the second.

Going from `Cn1nnc(NC(=O)CSc2nnnn2-c2ccc(F)cc2)n1` to `Cc1nc2ncnn2c(C)c1CCC(=O)Nc1csc(N)n1`, the z-score falls from 0.0243 to -0.0552.

For `CC(C)CCOP(=O)(c1ccc(N(C)C)cc1)C(O)c1ccccn1` (stereo unspecified), the z-score was 5.74 (active).
With `O=C1OC2(CCCCC2)OC(=O)C1=CNc1nc2ccccc2s1` the z-score was 8.02 (active).
In the case of `CCCCCCCn1c(=N)n(CC(=O)c2ccco2)c2ccccc21`, the z-score is reported as 4.65 (active).
`Cc1ccccc1Cn1c(=N)n(CC(O)c2ccco2)c2ccccc21` (stereo unspecified) was tested, and the z-score was 3.34 (active).
With `CSc1ccccc1NC(=O)Nc1ccc(Cl)cc1` the z-score was 6.38 (active).
In the case of `Cc1cccc(C)c1NC(=S)NC(=O)c1ccccc1F`, the z-score is reported as 7.93 (active).
With `O=C(NC(=S)Nc1ccc(Oc2ccc(Cl)cc2)cc1)c1ccccc1` the z-score was 3.94 (active).
